# Measurements taken from PubChem BioAssay AID652048 (National Center for Advancing Translational Sciences (NCATS), 2013).
# “And” between values parts separate entries of the source, which are not always exact repeats. Equal entries are not always repeated. Hit rate of the full screen: of about 410,000 compounds, about 2,400 (0.59%) were called active. The sample holds actives, similar compounds and a random draw of the others, so the mix is not that of the screen. No stated cut-off is given here; in the data, active means max activation above about 30%; inactive means the rest. A structure can be active in one record and inactive in another.
# Biological target: D(3) dopamine receptor (Homo sapiens) (UniProt P35462)
# Sequence (P35462 whole entry, looked up): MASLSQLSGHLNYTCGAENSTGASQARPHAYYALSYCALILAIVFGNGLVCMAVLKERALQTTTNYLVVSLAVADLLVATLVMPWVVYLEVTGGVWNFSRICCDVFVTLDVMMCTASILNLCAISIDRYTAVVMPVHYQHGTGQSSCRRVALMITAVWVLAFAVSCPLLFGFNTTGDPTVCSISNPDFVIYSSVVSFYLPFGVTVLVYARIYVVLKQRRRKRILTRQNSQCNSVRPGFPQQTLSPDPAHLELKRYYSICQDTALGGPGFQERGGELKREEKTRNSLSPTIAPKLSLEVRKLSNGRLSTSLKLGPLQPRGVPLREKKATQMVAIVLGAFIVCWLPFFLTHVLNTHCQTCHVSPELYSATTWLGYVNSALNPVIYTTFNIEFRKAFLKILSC
# Assay: qHTS of D3 Dopamine Receptor Agonist: qHTS; further: 0% is about no effect
# Details: D3R DiscoveRx beta-arrestin cells, luminescence, 90 min; stronger effect = higher value
# Outline: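 Agonist mode: compounds and dopamine controls were applied to plated cells for 90 min at 37 degrees C after an overnight attachment at 1500 cells/well. Luminescent read-out followed 30 - 60 minutes at room temperature with DiscoveRx detection reagent.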
row,Structure (SMILES),max activation
1,CCC(=O)N1CCc2cc(S(=O)(=O)NC(Cc3ccccc3)C(=O)NCc3ccc(C)cc3)ccc21 (stereo not given),3.11% (inactive)
2,Cc1c(-c2nsc(NC(=O)c3cccc(Cl)c3)n2)nnn1-c1ccccc1C(F)(F)F,-0.907% (inactive)
3,CCN(CC)S(=O)(=O)c1ccc2c(c1)N(CC(=O)NCC(C)c1ccccc1)C(=O)CO2 (stereo not given),-18.9% (inactive)
4,CCOC(=O)c1cc(OC(=O)c2ccccc2Cl)n(-c2ccccc2)n1,-8.96% (inactive)
5,CC(=O)Oc1ccccc1C(=O)Nc1ncc([N+](=O)[O-])s1,6.84% (inactive)
6,COc1cc(-c2nnc(NC(=O)CS(=O)(=O)c3ccc(Cl)cc3)o2)cc(OC)c1OC,-1.85% (inactive)
7,O=C1OC(/C=C/c2ccccc2)=NC/1=C/c1ccco1,30.1% (active)
8,Cc1cc(C)cc(C(=O)N(CCc2ccccc2)C2=CC3CCC(C2)N3C)c1 (stereo not given),-13.4% (inactive)
9,COc1cc(CN(C(=O)c2ccccc2Br)c2ccccn2)cc(OC)c1OC,-5.51% (inactive)
10,Oc1c(C(c2ccccc2Cl)N2CCOCC2)sc2nc(-c3ccco3)nn12 (stereo not given),-18% (inactive)
11,CC(=O)NC(=O)c1ccccc1O,-11.8% (inactive)
12,CC(C)c1ccc(NC(=O)CN(C)S(=O)(=O)c2ccc3c(c2)c(=O)n(C)c(=O)n3C)cc1,0.167% (inactive)
13,COc1cccc(CNC(=O)CN2C(=O)CCc3cc(S(=O)(=O)N4CCOCC4)ccc32)c1,7.79% (inactive)
14,Cc1cc2nc(-c3ccc(NC(=O)c4cc5ccccc5o4)cc3)oc2cc1C,2.05% (inactive)
15,CN(CC(=O)Nc1ccccc1F)S(=O)(=O)c1ccc2c(c1)c(=O)n(C)c(=O)n2C,47.6% (active)
16,CCOC(=O)c1c(NC(=O)/C=C/c2ccc(OC)cc2)sc2c1CCC(C)C2 (stereo not given),59.2% (active)
17,Cc1oc2c(C)c3oc(=O)c(CC(=O)N[C@@H](CC(C)C)C(=O)N[C@@H](Cc4ccccc4)C(=O)O)c(C)c3cc2c1C,11.4% (inactive)
18,O=C(Nc1cccc(C(F)(F)F)c1)c1cc(Br)cc(Br)c1O,0.389% (inactive)
19,Cc1ccc2nc(CN3CCN(S(=O)(=O)c4ccc(C)c(C)c4)CC3)oc2c1,-11.8% (inactive)
20,COc1ccccc1N1CCN(c2ccc(=O)n(CC(=O)NCc3ccc(OC(C)C)cc3)n2)CC1,-15.8% (inactive)
21,CCn1cc(C(=O)NCCc2ccccc2)c(=O)c2cc(S(=O)(=O)N3CCCCCC3)ccc21,-2.07% (inactive)
22,COc1ccc(-c2noc(CSc3nnc(-c4ccccc4)n3-c3ccc(F)cc3)n2)c(OC)c1,-1.45% (inactive)

row,Structure (SMILES),max activation
1,COc1cc(CNCc2ccc3c(c2)OCO3)c([N+](=O)[O-])cc1OC,-8.17% (inactive)
2,Cc1cc(C)cc(NC(=O)CSc2nc(=O)n(CCN3CCOCC3)c3c2CCC3)c1,0.821% (inactive)
3,CC/C(=N\NC(=O)c1ccccc1Cl)c1ccc(Br)s1,5.71% (inactive)
4,COCc1cccc(-c2csc(C(O)c3ccc(F)cc3)n2)c1 (stereo not given),-13.4% (inactive)
5,Cc1ccc(-c2nn(-c3ccccc3)cc2/C=C/C(=O)Nc2cccc(S(N)(=O)=O)c2)cc1,38.3% (active)
6,CC(=O)c1ccc(NC(=O)CCc2nc(-c3ccc(C)cc3)no2)cc1,2.51% (inactive)
7,COc1ccc2sc(-c3ccc(N(C)C)cc3)c(C#CCO)c2c1,38.4% (active)
8,Cc1ccc(CNC(=O)Cc2cn(C)c3ccccc23)cc1,-3.47% (inactive)
9,CCOc1ccc(CNC(=O)c2cc(=O)[nH]c3ccc(S(=O)(=O)N4CCCCC4)cc23)cc1,1.15% (inactive)
10,CCC(=O)N1N=C(c2ccc(OC)cc2)CC1c1cn(-c2ccccc2)nc1-c1cccs1 (stereo not given),-10.2% (inactive)
11,NC(=O)C(=O)N/N=C/c1ccc([N+](=O)[O-])o1,-13.9% (inactive)
12,COC(=O)C1CC2=C(CC(C)(C)CC2=O)N(c2ccccc2)C1=O (stereo not given),32.1% (active)
13,COc1ccccc1-n1c(=S)[nH]c2c(sc(=S)n2-c2ccc(C)cc2C)c1=O,37.7% (active)
14,COc1cccc(C(=O)Nc2c3c(nn2-c2cccc(C)c2C)CS(=O)(=O)C3)c1OC,-20.8% (inactive)
15,CC(C)Oc1ccc(CNC(=O)C2CCN(c3nc4ccccc4n(C)c3=O)CC2)cc1,-5.52% (inactive)
16,Cc1ccc(S(=O)(=O)N2CCCc3cc(NS(=O)(=O)c4cc(C)ccc4C)ccc32)cc1,7.92% (inactive)
17,CN(Cc1ccccc1)C(=O)c1cccc(C(=O)N(C)Cc2ccccc2)c1,115% (active)
18,NC(=O)C1(N2CCCCC2)CCN(C(=S)Nc2ccc(Cl)cc2)CC1,32.5% (active)
19,COc1ccc2cc(CNc3ccc(OC)c(OC)c3)c(=O)n(CC(=O)Nc3ccccc3F)c2c1,2.84% (inactive)
20,COc1ccc(NC(=O)CSc2nc3ccccc3[nH]2)cc1,0.0768% (inactive)
21,CCOc1ccc(S(=O)(=O)N(CC(=O)NCCSCc2ccc(C)cc2)c2ccccc2)cc1,1.63% (inactive)
22,Cc1ccc(N(Cc2ccc(C(=O)Nc3ccccc3C(=O)NCc3ccco3)cc2)S(C)(=O)=O)cc1C,33.8% (active)

row,Structure (SMILES),max activation
1,COC(=O)c1ccccc1NC(=O)Cn1c(=O)n(-c2cccc(C(F)(F)F)c2)c(=O)c2c(C)c(C)sc21,-14.9% (inactive)
2,COc1cc(NS(=O)(=O)c2ccc3c(c2)OCC(C(=O)N2CCCC2)O3)cc(OC)c1 (stereo not given),19.5% (inactive)
3,O=S(=O)(NCCS(=O)(=O)N1CCN(c2ccccc2)CC1)c1ccc(Cl)cc1,0.296% (inactive)
4,Oc1ccc(Cl)c2c1CCC2,-6.75% (inactive)
5,Cc1ccc(C)c(N2CCN(C(=O)CCc3c(C)nc4c(c3C)c(=O)n(C)c(=O)n4C)CC2)c1,1.37% (inactive)
6,COC(=O)c1c(NC(=O)CCCOc2ccccc2)sc2c1CCC(C)C2 (stereo not given),4.8% (inactive)
7,CC1CCN(C(=O)COC(=O)c2cc(=O)[nH]c3ccccc23)CC1,-2.85% (inactive)
8,Cc1cccc(C(=O)OC(C)C(=O)NC2CCCc3ccccc32)c1O (stereo not given),-10.5% (inactive)
9,CCn1c(C)c(C)c2cc(C(=O)N3CCN(c4cccc(C)c4C)CC3)ccc21,5.02% (inactive) and 95.9% (active)
10,CN1CC[C@H](c2c(O)cc(O)c3c(=O)cc(-c4ccccc4Cl)oc23)[C@H](O)C1,6.48% (inactive)
11,Cc1ccc(C(=O)COC(=O)CCN2C(=O)C3C4CCC(C4)C3C2=O)cc1C (stereo not given),-16.9% (inactive)
12,O=C(CN1CCN(c2ccccn2)CC1)Nc1ccc(Br)cc1,45.2% (active)
13,CC(C)(C)OC(=O)CNC(=O)c1[nH]cnc1C(=O)N[C@@H](CCCCN)C(=O)OC(C)(C)C,0% (inactive)
14,CO/N=C(\C(=O)N[C@@H]1C(=O)N2C(C(=O)O)=CCS[C@H]12)c1csc(N)n1,3.03% (inactive)
15,COc1cccc(OC)c1OCCN1CCN(C(=O)c2ccco2)CC1,73.2% (active)
16,Cc1ccc(CNC(=O)C2CCCN2C(=O)NCc2ccccc2)cc1 (stereo not given),4.63% (inactive)
17,c1ccc2cc(C3=NCCN3)ccc2c1,-15.2% (inactive)
18,CCOc1ccc(NC(=O)CN2CCN(CC(=O)Nc3ccc(OC)cc3)CC2)cc1,10.4% (inactive) and 34.5% (active)
19,Cc1nnc(C(=O)NC(C)(C)c2nc(C(=O)NCc3ccc(F)cc3)c(O)c(=O)n2C)o1,4.42% (inactive)
20,CCOC(=O)C1CCN(S(=O)(=O)c2c(C)noc2C)CC1,-8.75% (inactive)
21,O=C(CC[C@H]1O[C@@H](n2ccc(=O)[nH]c2=O)[C@H](O)[C@@H]1O)N[C@H](Cc1ccccc1)C(=O)NCCCN1CCCC1=O,-10.2% (inactive)
22,COC(=O)c1ccc(NC(=O)CCc2c(C)nn(-c3ccc(N4CCCC4)nn3)c2C)cc1,-2.49% (inactive)

row,Structure (SMILES),max activation
1,Cc1cc(C)cc(NS(=O)(=O)c2ccc(-c3cc(C)no3)s2)c1,-10.7% (inactive)
2,CCC(=O)N1CCC(C(N)=O)(N2CCCCC2)CC1,1.17% (inactive)
3,NC(=O)c1ccsc1NC(=O)COC(=O)Cc1n[nH]c(=O)c2ccccc12,-0.194% (inactive)
4,COc1ccccc1C(=O)N1CCNC(=O)C1CC(=O)Nc1ccc(Cl)cc1 (stereo not given),4.77% (inactive)
5,CCOC(=O)[C@H](CCc1ccccc1)N[C@@H](C)C(=O)N1CC2(C[C@H]1C(=O)O)SCCS2,-2.59% (inactive)
6,CCCN(CCc1ccccc1)C1CCc2c(O)cccc2C1 (stereo not given),110% (active)
7,Cc1nnc(NC(=O)CSc2nc3c([nH]c4ccccc43)c(=O)n2-c2cccc(Cl)c2)s1,16.6% (inactive)
8,CCC(Cc1ccccc1)NS(=O)(=O)c1ccc2c(c1)NC(=O)CS2 (stereo not given),34.1% (active)
9,O=C(c1ccco1)N1CCN(Cc2cccc(C(F)(F)F)c2)CC1,8.47% (inactive)
10,O=C(CN1CCN(c2ncccn2)CC1)Nc1ccccc1C(F)(F)F,5.01% (inactive)
11,CCOc1ccc(NC(=O)C/C(C)=N/NC(=O)Cc2cccs2)cc1,5.68% (inactive)
12,CCC1(C)CC(=O)NC1=O (stereo not given),-5.68% (inactive)
13,CN1CC(O)c2cc(N=NC(N)=O)c(O)cc21 (stereo not given),-13% (inactive)
14,CCn1cc(C(=O)N(C)Cc2ccccc2)c(=O)c2cc(S(=O)(=O)N3CCCCCC3)ccc21,3.05% (inactive)
15,C#C[C@]1(O)CC[C@H]2[C@@H]3CCC4=C/C(=N/O)CC[C@@H]4[C@H]3CC[C@@]21CC,4.22% (inactive)
16,CCCCN(CC)CCCNC(=O)c1nn(C)c2c1CSc1ccccc1-2,3.9% (inactive)
17,Cc1cc(C(=O)Nc2cccc(C(F)(F)F)c2)c2c(C)nn(-c3cccc(F)c3)c2n1,8.25% (inactive)
18,COc1ccc(NC(C)=O)cc1NC(=O)CN1CCN(c2ccc(F)cc2)CC1,3.91% (inactive)
19,COc1cc2c(-c3ccc4c(c3)OCO4)c(-c3ccsc3)oc(=O)c2cc1OC,30.4% (active)
